# Where “and” joins values, the source holds several entries; their conditions need not be identical. Equal entries are not always repeated. Results filed as inconclusive are left out. Calls of active or inactive are those of the source. The call rests on the fitted dose curve; in most records, active means well fitted curve in the direction sought with a large enough effect in the repeat runs; inconclusive means weak or mixed curves; inactive means no such curve, though single readings can be large; an effect the other way counts as inactive or inconclusive.
# Target: Cytochrome P450 1A2 (Homo sapiens) (UniProt P05177)
# Experiment: Cytochrome P450 Family 1 Subfamily A Member 2 (CYP1A2) small molecule antagonists: luciferase reporter qHTS assay (AID 1671199)
# Conditions: P450-Glo CYP1A2 enzyme, luciferin luminescence, 1 h; series mostly up to 115 µM
# In short: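 Signal from luciferin formed by CYP1A2 from a proluciferin substrate is read as luminescence, expressed in relative luminescence units. Compounds sit with enzyme 10 min, NADPH-driven reaction runs 1 h, all at room temperature.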
# Further: nearly all actives have a fitted effect of over 50% in size.
# Potency means the concentration at half of the fitted maximal effect.
# Cytochrome P450 1A2 (Homo sapiens), sequence (P05177 whole entry, looked up): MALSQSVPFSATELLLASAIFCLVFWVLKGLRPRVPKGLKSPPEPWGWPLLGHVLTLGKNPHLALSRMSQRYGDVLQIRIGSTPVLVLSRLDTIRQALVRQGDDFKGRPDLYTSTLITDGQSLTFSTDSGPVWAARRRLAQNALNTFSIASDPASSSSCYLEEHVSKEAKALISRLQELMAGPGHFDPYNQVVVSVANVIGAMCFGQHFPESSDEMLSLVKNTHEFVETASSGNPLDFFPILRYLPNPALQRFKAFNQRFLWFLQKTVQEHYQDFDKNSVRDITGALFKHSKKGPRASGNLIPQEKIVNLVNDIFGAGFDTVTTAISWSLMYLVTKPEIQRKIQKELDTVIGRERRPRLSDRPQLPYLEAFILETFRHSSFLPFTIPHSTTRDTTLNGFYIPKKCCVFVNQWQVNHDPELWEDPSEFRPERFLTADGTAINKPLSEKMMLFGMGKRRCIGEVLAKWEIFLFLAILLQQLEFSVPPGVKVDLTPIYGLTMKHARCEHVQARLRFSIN
row,Compound,Potency
1,CC(C)(C)c1ccc(OP(=O)(Oc2ccccc2)Oc2ccccc2)cc1,16 µM (active)
2,C[C@]12Cc3cn[nH]c3C[C@@H]1CC[C@@H]1[C@@H]2CC[C@@]2(C)[C@H]1CC[C@]2(C)O,inactive
3,CCOP(=S)(NC(C)C)Oc1ccccc1C(=O)OC(C)C (stereo not given),8.94 µM (active)
4,Cc1cc(C2CC2)nc(Nc2ccccc2)n1,2.52 µM (active)
5,CC1=C2C[C@H]3[C@@H](CC=C4C[C@@H](O)CC[C@@]43C)[C@@H]2CC[C@]12O[C@@H]1C[C@H](C)CN[C@H]1[C@H]2C,inactive
6,Cc1ccc2cc3c(ccc4ccccc43)c3c2c1CC3,0.449 µM (active)
7,O=S1OCC2C(CO1)C1(Cl)C(Cl)=C(Cl)C2(Cl)C1(Cl)Cl (stereo not given),inactive
8,CN1C2CCC(C)(C)C1CC(OC(=O)C(O)(c1cccs1)c1cccs1)C2 (stereo not given),inactive
9,COP(=O)(OC)Oc1ccc([N+](=O)[O-])cc1,inactive
10,CCCCCCCc1ccc(O)cc1,35.6 µM (active)
11,CCN(CC)CCc1c[nH]c2ccccc12,52.6 µM (active)
12,C#CCC1=C(C)C(OC(=O)C2C(C=C(C)C)C2(C)C)CC1=O (stereo not given),25 µM (active)
13,CN1CCc2cc(Cl)c(O)cc2[C@H]2c3ccccc3CC[C@@H]21,inactive
14,Oc1ccc([C@H]2CNCc3c2ccc(O)c3O)cc1O,inactive
15,CO/N=C(\C(=O)OC)c1ccccc1CO/N=C(\C)c1cccc(C(F)(F)F)c1,17.8 µM (active)
16,CCOP(=O)(Sc1ccccc1)Sc1ccccc1,10 µM (active)
17,FC(F)C(F)(F)OCC(Cn1cncn1)c1ccc(Cl)cc1Cl (stereo not given),7.06 µM (active)
18,COc1ccc2[nH]cc(CCN(C(C)C)C(C)C)c2c1,40.9 µM (active)
19,C[C@H]1[C@H](c2ccc(Cl)cc2)SC(=O)N1C(=O)NC1CCCCC1,35.6 µM (active)
20,CCOP(=O)(OCC)Oc1nc(Cl)c(Cl)cc1Cl,1.58 µM (active)
21,c1ccc(Nc2ccc(Nc3ccccc3)cc2)cc1,31.6 µM (active)
22,c1csc(-c2ccc(-c3cccs3)s2)c1,1.12 µM (active)
23,CCCCCCC[CH2][Sn]([Cl])([Cl])[CH2]CCCCCCC,35.6 µM (active)
24,Nc1ccc(N=Nc2ccccc2)cc1,4.61 µM (active)
25,Clc1ccc(C(c2ccc(Cl)cc2)C(Cl)Cl)cc1,6.43 µM (active) and 8.94 µM (active)
26,S=C=NCCc1ccccc1,10.1 µM (active)
27,N#Cc1c[nH]cc1-c1cccc2c1OC(F)(F)O2,1.59 µM (active)
28,c1ccc(N=NNc2ccccc2)cc1,13.1 µM (active) and 15.9 µM (active)
29,CN1CCc2cc3c(cc2C1O)OCO3 (stereo not given),40.2 µM (active)
30,O=C1C(Cl)=C(Cl)C(=O)C(Cl)=C1Cl,35.6 µM (active)

# Target: Voltage-gated inwardly rectifying potassium channel KCNH2 (Homo sapiens) (UniProt Q12809)
# Experiment: Human Ether-a-go-go-Related Gene (hERG) channel small molecule antagonists: fluorescence cell-based qHTS assay (AID 1671200)
# Conditions: hERG-U2OS cells, FluxOR thallium flux fluorescence; series mostly up to 76.8 µM
# In short: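 Kinetic two-minute fluorescence traces, sampled at 1 s, were collected following thallium stimulus of U2OS cells (1000 per well) that had been cultured overnight at 37 C and loaded with FluxOR II.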
# Voltage-gated inwardly rectifying potassium channel KCNH2 (Homo sapiens), sequence (Q12809 whole entry, looked up): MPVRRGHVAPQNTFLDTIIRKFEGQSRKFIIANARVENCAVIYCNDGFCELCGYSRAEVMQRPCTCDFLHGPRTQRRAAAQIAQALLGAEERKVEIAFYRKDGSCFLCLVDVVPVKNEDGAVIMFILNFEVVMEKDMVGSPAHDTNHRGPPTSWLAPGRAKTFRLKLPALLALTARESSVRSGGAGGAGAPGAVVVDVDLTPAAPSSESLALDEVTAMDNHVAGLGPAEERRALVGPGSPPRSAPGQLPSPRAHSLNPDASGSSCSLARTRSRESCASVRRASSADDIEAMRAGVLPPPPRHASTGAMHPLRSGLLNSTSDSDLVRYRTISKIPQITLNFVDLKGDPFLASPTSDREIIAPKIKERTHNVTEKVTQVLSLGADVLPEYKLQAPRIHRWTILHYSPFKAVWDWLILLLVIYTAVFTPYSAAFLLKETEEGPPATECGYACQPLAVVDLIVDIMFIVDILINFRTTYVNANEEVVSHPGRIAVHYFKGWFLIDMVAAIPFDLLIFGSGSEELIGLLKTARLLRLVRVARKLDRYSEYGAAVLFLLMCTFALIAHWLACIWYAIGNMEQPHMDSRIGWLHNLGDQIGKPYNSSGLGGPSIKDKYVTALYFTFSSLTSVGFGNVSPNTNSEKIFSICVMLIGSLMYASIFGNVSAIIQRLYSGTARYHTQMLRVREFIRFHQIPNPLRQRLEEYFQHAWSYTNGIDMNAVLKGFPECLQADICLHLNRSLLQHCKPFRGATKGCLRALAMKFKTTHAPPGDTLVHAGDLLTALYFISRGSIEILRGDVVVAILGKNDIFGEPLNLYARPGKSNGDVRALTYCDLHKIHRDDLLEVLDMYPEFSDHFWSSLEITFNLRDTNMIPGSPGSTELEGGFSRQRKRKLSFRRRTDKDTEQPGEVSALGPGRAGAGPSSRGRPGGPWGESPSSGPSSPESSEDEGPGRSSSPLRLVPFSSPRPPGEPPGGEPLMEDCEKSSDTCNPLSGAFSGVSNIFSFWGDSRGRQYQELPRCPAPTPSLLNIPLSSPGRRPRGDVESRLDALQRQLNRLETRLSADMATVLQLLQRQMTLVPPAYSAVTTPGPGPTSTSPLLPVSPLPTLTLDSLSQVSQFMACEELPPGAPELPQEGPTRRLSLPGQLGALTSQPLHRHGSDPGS
row,Compound,Potency
1,CCCC[N+]1(C)CCCC1 (tested in a mixture with another compound),inactive
2,CC(C)(C)c1ccc(OP(=O)(Oc2ccccc2)Oc2ccccc2)cc1,15.6 µM (active)
3,C[C@]12Cc3cn[nH]c3C[C@@H]1CC[C@@H]1[C@@H]2CC[C@@]2(C)[C@H]1CC[C@]2(C)O,inactive
4,CCOP(=S)(NC(C)C)Oc1ccccc1C(=O)OC(C)C (stereo not given),inactive
5,Cc1cc(C2CC2)nc(Nc2ccccc2)n1,inactive
6,CC1=C2C[C@H]3[C@@H](CC=C4C[C@@H](O)CC[C@@]43C)[C@@H]2CC[C@]12O[C@@H]1C[C@H](C)CN[C@H]1[C@H]2C,inactive
7,Cc1ccc2cc3c(ccc4ccccc43)c3c2c1CC3,inactive
8,O=S1OCC2C(CO1)C1(Cl)C(Cl)=C(Cl)C2(Cl)C1(Cl)Cl (stereo not given),21.9 µM (active) and 27.5 µM (active)
9,COP(=O)(OC)Oc1ccc([N+](=O)[O-])cc1,inactive
10,CCN(CC)CCc1c[nH]c2ccccc12,inactive
11,C#CCC1=C(C)C(OC(=O)C2C(C=C(C)C)C2(C)C)CC1=O (stereo not given),43.4 µM (active)
12,CN1CCc2cc(Cl)c(O)cc2[C@H]2c3ccccc3CC[C@@H]21,9.52 µM (active)
13,CSC1=N[C@@](C)(c2ccccc2)C(=O)N1Nc1ccccc1,inactive
14,O=[N+]([O-])c1cccc2cccc([N+](=O)[O-])c12,inactive
15,Oc1ccc([C@H]2CNCc3c2ccc(O)c3O)cc1O,inactive
16,CO/N=C(\C(=O)OC)c1ccccc1CO/N=C(\C)c1cccc(C(F)(F)F)c1,inactive
17,CCOP(=O)(Sc1ccccc1)Sc1ccccc1,inactive
18,FC(F)C(F)(F)OCC(Cn1cncn1)c1ccc(Cl)cc1Cl (stereo not given),inactive

row,Compound,Potency
1,COc1ccc2[nH]cc(CCN(C(C)C)C(C)C)c2c1,28.2 µM (active)
2,O=[N+]([O-])[O-].[Tl+],inactive
3,C[C@H]1[C@H](c2ccc(Cl)cc2)SC(=O)N1C(=O)NC1CCCCC1,38.9 µM (active)
4,CCOP(=O)(OCC)Oc1nc(Cl)c(Cl)cc1Cl,inactive
5,c1ccc(Nc2ccc(Nc3ccccc3)cc2)cc1,38.7 µM (active)
6,c1csc(-c2ccc(-c3cccs3)s2)c1,inactive
7,CCCCCCC[CH2][Sn]([Cl])([Cl])[CH2]CCCCCCC,inactive
8,Nc1ccc(N=Nc2ccccc2)cc1,inactive
9,Clc1ccc(C(c2ccc(Cl)cc2)C(Cl)Cl)cc1,24.9 µM (active) and 19.5 µM (active)
10,CCN(CC)Cc1nccn1-c1ccc([N+](=O)[O-])cc1C(=O)c1ccccc1Cl,5.35 µM (active)
11,C=Cc1cccc(CCl)c1,inactive
12,Oc1ccc2[nH]cc(CCCCN3CC=C(c4ccccc4)CC3)c2c1,2.68 µM (active)
13,S=C=NCCc1ccccc1,15.5 µM (active)
14,N#Cc1c[nH]cc1-c1cccc2c1OC(F)(F)O2,inactive
15,CN1CCc2cc3c(cc2C1O)OCO3 (stereo not given),inactive
16,O=C1C(Cl)=C(Cl)C(=O)C(Cl)=C1Cl,34.7 µM (active)
17,ClC1=C(Cl)[C@]2(Cl)[C@@H]3[C@H]4C[C@H]([C@@H]5O[C@H]45)[C@@H]3[C@@]1(Cl)C2(Cl)Cl,inactive

# — PubChem BioAssay (Tox21)
